Inconclusive results are not listed. Calls of active or inactive are those of the source. Unless noted, calls follow the shape of the dose curve; as a rule, active = well fitted curve in the direction sought with a large enough effect; inconclusive = small, poorly fitted or top-dose-only effect, or another doubt; inactive = no such curve, though single readings can be large; an effect the other way counts as inactive or inconclusive.
Key:
[1] = target: Lysosomal acid glucosylceramidase (Homo sapiens) (UniProt P04062); experiment: Glucocerebrosidase-p2 (AID 348; in the data active = potency below about 10 µM; also: potency is read from the fitted curve at half-maximal effect); conditions: purified GBA, blue fluorogenic substrate, 40 min
How it was run: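 Compounds titrated from 0.6 nM upwards against 0.2 nM enzyme in pH 5.9 citric acid/KH2PO4, taurocholate, tween-20; blue fluorogenic substrate 80 uM, 40 min room temperature, stopped and read Ex 365/Em 440 for AC50.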

[2] = target: Cytochrome P450 1A2 (Homo sapiens) (UniProt P05177); experiment: p450-cyp1a2 (AID 410; calls by dose curve; also: potency is read from the fitted curve at half-maximal effect); conditions: recombinant CYP1A2, luciferin-ME demethylation, luminescence; series mostly up to 57 µM
How it was run: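 Inhibition was calculated relative to 57 uM furafylline (full inhibition). The reaction used human CYP1A2 at 20nM with Luciferin-ME at its Km, 100uM, driven by an NADPH-regenerating system for 60 min at room temperature.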

[3] = target: Glucocorticoid receptor (Homo sapiens) (UniProt P04150); experiment: GR-GFP Redistribution (AID 450;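 active = compounds whose dose series gives a full or clear partial fitted curve of increased nuclear translocation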; also: potency is read from the fitted curve at half-maximal effect); conditions: U2OS GR-GFP nuclear translocation, laser cytometry, 2 h
[4] = target: Glucocorticoid receptor (Homo sapiens) (UniProt P04150); experiment: GR-EFC Redistribution (AID 451; calls by dose curve; also: potency is read from the fitted curve at half-maximal effect); conditions: CHO-K1 GR-EFC translocation, beta-gal luminescence, 2 h
How it was run: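 Translocation of GR-ED fusion to nuclear EA restores b-gal, read by luminescence after 1 h room-temperature detection. Engineered CHO-K1 biosensor cells, 1,000/well, exposed 2 h at 37 C to titrations up to 46 uM final.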

[5] = target: Mitogen-activated protein kinase 10 (Mus musculus) (UniProt Q61831); experiment: JNK3 AlphaScreen Assay (AID 530; active = well fitted curve in either direction with a large enough effect, not every such curve was filed as active;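 also: kinase came from lysate of stimulated human HepG2 cells; signal reports phosphorylation of biotinylated GST-cJun 1-79 at Ser73 with 10 µM ATP; % is scaled to controls: 0 for no effect and ±100 for the full control effect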); conditions: JNK3 lysate, c-Jun phosphorylation; series mostly up to 57.1 µM
How it was run: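 Room-temperature AlphaScreen kinase assay; pre-activated HepG2 lysate as JNK3 source, biotin-GST-cJun(1-79) substrate, 10 uM ATP, compound 15 min preincubation.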

[6] = target: 3',5'-cyclic-AMP phosphodiesterase 4B (Homo sapiens) (UniProt Q07343); experiment: qHTS Assay for Inhibitors of PDE-IV (AID 607; active = well fitted activation curve with a large enough effect in the main read-out, with a control signal flat, not every such curve was filed as active; also: % of control where 0% means no effect); conditions: HEK293 ACTOne CNG channel cells, membrane potential fluorescence; series mostly up to 22.9 µM
How it was run: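 Live HEK293 cells with a modified cyclic nucleotide-gated (CNG) channel report intracellular cAMP via membrane-potential dye fluorescence (ex 535/em 590 nm). Endogenous PDE-IV was targeted. Compounds were tested at up to 22.9 uM final; RO 20-1724 100 uM served as control.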

[7] = qHTS Assay for Identification of Small Molecule Agonists for Hypoxia Response Element Signaling Pathway (AID 914; active = well fitted activation curve with a large enough effect in the signal ratio, with a control signal flat, not every such curve was filed as active; the % refers to the signal ratio; also: potency is read from the fitted curve at half-maximal effect); conditions: ME-180 HRE-bla reporter, beta-lactamase ratio, CoCl2, 17 h; activation: stronger effect = higher value
How it was run: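 HRE-bla ME-180 cells with beta-lactamase reporter under hypoxia response element, compounds with EC50 CoCl2 for 17 hours at 37 C. CCF4 substrate, 460nm/530nm emission ratio gave %Activity; AC50 from titration series.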

[8] = qHTS Assay for Lipid Storage Modulators (AID 1519; calls by dose curve); conditions: Drosophila S3 cells, BODIPY lipid droplet/cell ratio, laser cytometry, cells loaded with oleic acid; for activity change, negative = inhibition: at 57.5 µM (top of the series)
How it was run: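 Cells seeded at 5,000 per well were treated with compounds over a concentration series and loaded with oleic acid (400 uM, as added). Lipid droplet fluorescence (488 nm excitation, 500-530 nm channel) was read by laser-scanning cytometry and normalized to 20 uM Triacsin C.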

[9] = Primary qHTS for small molecule stabilizers of the endoplasmic reticulum resident proteome: Secreted ER Calcium Modulated Protein (SERCaMP) assay (AID 1508630); conditions: SH-SY5Y GLuc-SERCaMP (Gaussia luciferase released on ER calcium loss) secretion, thapsigargin, luminescence; series mostly up to 38.4 µM; also: % is scaled to controls: 0 for no effect and ±100 for the full control effect
How it was run: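 GLuc-SERCaMP-expressing SH-SY5Y cells, pretreated 16 h with compound, are challenged with thapsigargin to empty ER calcium stores; after 4 h, coelenterazine is added directly to the medium and luminescence is imaged.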

[10] = AP1 Signaling Pathway (AID 357; active = well fitted curve in either direction with a large enough effect, not every such curve was filed as active;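 also: ME-180 reporter cells stimulated with EGF at its EC50 level; % is scaled to controls: 0 for no effect and ±100 for the full control effect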); conditions: ME-180 AP-1-bla reporter, EGF-induced, beta-lactamase ratio, 5 h; at 7.69 µM (top of the series) unless noted
How it was run: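 A ratiometric CCF4 readout (405 nm excitation; 460 and 530 nm emission) quantified AP-1-driven beta-lactamase in ME-180 cells after 5 h with compound and EC50 EGF; AC50 values were derived for activators and inhibitors.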

[11] = NFAT Signaling Pathway (AID 444; active = well fitted curve in either direction with a large enough effect, not every such curve was filed as active;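 also: carbachol stimulus at about its EC50 of 1 µM final; % is scaled to controls: 0 for no effect and ±100 for the full control effect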); conditions: Jurkat NFAT-bla M1, carbachol, beta-lactamase ratio, 5 h; at 7.69 µM (top of the series) unless noted
How it was run: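 Read-out: CCF4 FRET ratio (460 nm/530 nm) after 1 h RT dye loading, used for %activity and AC50 from titration series. Cells: Jurkat NFAT-β-lactamase/M1 line, treated with compound plus 1 uM carbachol for 5 h, 37 °C.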

[12] = target: Cytochrome P450 2C9 (Homo sapiens) (UniProt P11712); experiment: qHTS Assay for Inhibitors and Substrates of Cytochrome P450 2C9 (AID 883); conditions: recombinant CYP2C9, luciferin-H luminescence, 60 min; series mostly up to 57.1 µM; also: % is scaled to controls: 0 for no effect and ±100 for the full control effect; nearly all actives have a fitted effect of over 60% in size
How it was run: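 Turnover of Luciferin-H (100uM, KM) by 10nM human CYP2C9 was measured over 60 min at 37C with NADPH regeneration; inhibitors and some substrates reduce luminescence. Data normalized to sulphaphenazole 57uM.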

[13] = target: Cytochrome P450 3A4 (Homo sapiens) (UniProt P08684); experiment: qHTS Assay for Activators of Cytochrome P450 3A4 (AID 885); conditions: recombinant CYP3A4, Luciferin-PPXE luminescence, 60 min; series mostly up to 57.1 µM; also: nearly all actives have a fitted effect of over 65% in size
How it was run: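 Quantitative HTS format: compounds preincubated with 20nM human CYP3A4 and Luciferin-PPXE substrate at KM, reaction started by NADPH regeneration, stopped after 60 min, luciferase luminescence read 20 min later.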

[14] = target: Cytochrome P450 2D6 (Homo sapiens) (UniProt P10635); experiment: qHTS Assay for Inhibitors and Substrates of Cytochrome P450 2D6 (AID 891); conditions: recombinant CYP2D6, luciferin-ME EGE luminescence; series mostly up to 57.1 µM; also: potency is read from the fitted curve at half-maximal effect; nearly all actives have a fitted effect of over 60% in size
How it was run: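 Human CYP2D6 (5 nM) with 30 uM Luciferin-ME EGE (at Km) in 100 mM KPO4, compound preincubated 10 min, then NADPH regeneration system for 60 min at room temperature. Luciferin read by luminescence; normalized to 1.43 uM quinidine.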

[15] = Confirmation and Secondary Assay for Modulators of Hemoglobin Beta Chain Splicing at IVS2 654 locus (AID 910); conditions: HeLa EGFP-654 splicing reporter, GFP fluorescence, 48 h; series mostly up to 38.3 µM;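 also: HeLa cells stably carrying EGFP split by mutant beta-globin IVS2-654 intron; % of control where 0% means no effect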
How it was run: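 Readout: per-well total peak green fluorescence (488 nm ex, 500–520 nm em) from objects 5–250 µm, reflecting correct splicing of an EGFP-654 reporter. Compounds were applied for 2 days at 37 °C to overnight-plated HeLa EGFP-654 cells; controls were DMSO and 500 nM IVS2-654 PNA.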

[16] = Confirmation and Secondary Assay for Modulators of Hemoglobin Beta Chain Splicing at IVS2 705 locus (AID 930); conditions: HeLa EGFP-705 splicing reporter, GFP fluorescence, 48 h; series mostly up to 38.3 µM;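 also: HeLa cells stably expressing the EGFP-705 splicing reporter; GFP fluorescence per well restored by corrected splicing of the IVS2-705 intron in EGFP; % of control where 0% means no effect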
How it was run: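 HeLa cells stably carrying EGFP interrupted by mutant beta-globin intron 2 (IVS2-705) treated 2 days at 37C with compound; 500 nM antisense PNA as control. Correct splicing read as total peak GFP intensity per well by laser-scanning cytometry.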

[17] = target: Ubiquitin carboxyl-terminal hydrolase 1 (Homo sapiens) (UniProt O94782); experiment: Inhibitors of USP1/UAF1: Pilot qHTS (AID 504865); conditions: purified USP1/UAF1, Ub-rhodamine cleavage fluorescence; series mostly up to 54.9 µM; also: nearly all actives have a fitted effect of over 35% in size; also: potency is read from the fitted curve at half-maximal effect
How it was run: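 Deubiquitinase activity followed as kinetic rhodamine fluorescence release from 150 nM Ub-Rho. 1 nM USP1/UAF1 with compound, after 15 min room-temperature preincubation, in HEPES pH 7.8 buffer containing TCEP, EDTA, BSA and Tween-20.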

[18] = Stat Signaling Pathway (AID 446; active = well fitted curve in either direction with a large enough effect, not every such curve was filed as active); conditions: ME-180 (cervical carcinoma) SIE beta-lactamase reporter, IL-6 stimulated, 5 h; at 7.69 µM (top of the series) unless noted
How it was run: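 IL-6/STAT signaling read in ME-180 cells via an SIE beta-lactamase reporter. Stimulus was 40 pM IL-6 (its AC50) for 5 hrs, so both activation and inhibition register.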

[19] = target: Cytochrome P450 3A4 (Homo sapiens) (UniProt P08684); experiment: qHTS Assay for Inhibitors and Substrates of Cytochrome P450 3A4 (AID 884); conditions: recombinant CYP3A4, Luciferin-PPXE luminescence; series mostly up to 57.1 µM; also: potency is read from the fitted curve at half-maximal effect; nearly all actives have a fitted effect of over 50% in size
How it was run: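 20 nM human CYP3A4 with 25 uM Luciferin-PPXE (at KM) in 200 mM KPO4, preincubated 10 min with compound; NADPH regeneration started a 60 min RT reaction. Luciferin detected by luminescence, normalized to 57 uM ketoconazole as full inhibition.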

[20] = measured here: cell count channel max response
[21] = measured here: lipid channel max response

Lysosomal acid glucosylceramidase (Homo sapiens), sequence (P04062 whole entry, looked up): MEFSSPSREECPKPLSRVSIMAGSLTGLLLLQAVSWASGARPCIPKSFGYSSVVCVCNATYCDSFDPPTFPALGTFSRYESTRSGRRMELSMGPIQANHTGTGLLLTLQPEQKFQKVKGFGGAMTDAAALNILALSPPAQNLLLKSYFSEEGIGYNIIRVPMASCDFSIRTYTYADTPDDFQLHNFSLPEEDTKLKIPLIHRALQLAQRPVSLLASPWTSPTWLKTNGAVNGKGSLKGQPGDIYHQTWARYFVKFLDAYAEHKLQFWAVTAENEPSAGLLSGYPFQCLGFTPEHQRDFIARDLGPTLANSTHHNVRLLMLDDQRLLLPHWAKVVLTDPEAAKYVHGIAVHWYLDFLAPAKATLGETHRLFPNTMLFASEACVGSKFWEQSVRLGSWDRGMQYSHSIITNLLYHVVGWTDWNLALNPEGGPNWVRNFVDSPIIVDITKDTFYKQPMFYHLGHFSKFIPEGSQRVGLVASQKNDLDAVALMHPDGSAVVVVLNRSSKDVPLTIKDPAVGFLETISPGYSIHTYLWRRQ
Glucocorticoid receptor (Homo sapiens), sequence (P04150 whole entry, looked up, the tested form may be a part): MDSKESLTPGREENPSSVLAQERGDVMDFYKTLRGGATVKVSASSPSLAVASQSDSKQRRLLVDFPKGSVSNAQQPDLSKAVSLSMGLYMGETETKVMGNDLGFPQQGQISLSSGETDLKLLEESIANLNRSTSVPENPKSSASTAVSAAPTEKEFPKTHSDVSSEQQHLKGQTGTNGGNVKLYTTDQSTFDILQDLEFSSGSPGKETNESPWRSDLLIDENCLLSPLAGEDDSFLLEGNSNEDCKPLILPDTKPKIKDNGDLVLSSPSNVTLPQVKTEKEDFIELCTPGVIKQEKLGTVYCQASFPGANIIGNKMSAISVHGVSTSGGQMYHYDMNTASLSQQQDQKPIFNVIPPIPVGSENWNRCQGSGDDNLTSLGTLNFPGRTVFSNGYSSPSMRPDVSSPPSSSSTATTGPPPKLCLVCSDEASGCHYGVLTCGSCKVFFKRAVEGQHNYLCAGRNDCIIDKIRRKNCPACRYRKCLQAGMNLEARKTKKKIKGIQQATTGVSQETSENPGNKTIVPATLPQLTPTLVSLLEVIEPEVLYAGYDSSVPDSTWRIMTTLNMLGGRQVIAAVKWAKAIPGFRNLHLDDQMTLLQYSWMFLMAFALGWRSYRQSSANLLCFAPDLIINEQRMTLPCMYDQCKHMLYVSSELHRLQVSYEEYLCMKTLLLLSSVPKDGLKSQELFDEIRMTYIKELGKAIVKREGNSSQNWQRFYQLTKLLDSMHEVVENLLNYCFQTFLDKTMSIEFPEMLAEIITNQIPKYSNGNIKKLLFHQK
Cytochrome P450 3A4 (Homo sapiens), sequence (P08684 whole entry, looked up): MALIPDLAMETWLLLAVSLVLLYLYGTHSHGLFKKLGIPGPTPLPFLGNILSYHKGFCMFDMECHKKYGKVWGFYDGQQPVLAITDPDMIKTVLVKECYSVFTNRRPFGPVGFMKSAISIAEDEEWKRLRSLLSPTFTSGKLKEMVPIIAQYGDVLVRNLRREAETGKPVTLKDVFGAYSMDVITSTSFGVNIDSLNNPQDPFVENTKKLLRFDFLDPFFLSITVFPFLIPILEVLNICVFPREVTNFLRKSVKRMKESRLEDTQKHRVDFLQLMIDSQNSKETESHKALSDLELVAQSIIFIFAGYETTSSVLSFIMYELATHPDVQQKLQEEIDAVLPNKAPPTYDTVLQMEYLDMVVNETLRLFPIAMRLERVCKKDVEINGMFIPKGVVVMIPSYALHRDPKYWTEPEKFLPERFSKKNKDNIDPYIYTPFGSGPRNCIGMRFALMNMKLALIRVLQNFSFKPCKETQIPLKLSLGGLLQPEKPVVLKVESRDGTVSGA
Cytochrome P450 1A2 (Homo sapiens), sequence (P05177 whole entry, looked up): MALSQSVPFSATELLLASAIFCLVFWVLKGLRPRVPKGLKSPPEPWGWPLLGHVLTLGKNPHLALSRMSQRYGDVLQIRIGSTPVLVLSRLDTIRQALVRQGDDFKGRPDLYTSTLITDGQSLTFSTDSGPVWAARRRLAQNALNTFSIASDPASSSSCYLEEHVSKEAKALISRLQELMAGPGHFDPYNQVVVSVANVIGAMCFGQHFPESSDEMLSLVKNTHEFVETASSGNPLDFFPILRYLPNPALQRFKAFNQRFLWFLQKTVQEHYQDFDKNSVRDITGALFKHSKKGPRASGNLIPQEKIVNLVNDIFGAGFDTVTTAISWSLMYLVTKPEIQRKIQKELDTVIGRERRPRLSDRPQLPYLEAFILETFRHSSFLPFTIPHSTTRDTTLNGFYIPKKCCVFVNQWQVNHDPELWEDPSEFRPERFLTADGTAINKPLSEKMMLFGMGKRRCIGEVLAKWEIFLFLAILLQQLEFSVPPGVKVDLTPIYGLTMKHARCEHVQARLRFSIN
Ubiquitin carboxyl-terminal hydrolase 1 (Homo sapiens), sequence (O94782 whole entry, looked up): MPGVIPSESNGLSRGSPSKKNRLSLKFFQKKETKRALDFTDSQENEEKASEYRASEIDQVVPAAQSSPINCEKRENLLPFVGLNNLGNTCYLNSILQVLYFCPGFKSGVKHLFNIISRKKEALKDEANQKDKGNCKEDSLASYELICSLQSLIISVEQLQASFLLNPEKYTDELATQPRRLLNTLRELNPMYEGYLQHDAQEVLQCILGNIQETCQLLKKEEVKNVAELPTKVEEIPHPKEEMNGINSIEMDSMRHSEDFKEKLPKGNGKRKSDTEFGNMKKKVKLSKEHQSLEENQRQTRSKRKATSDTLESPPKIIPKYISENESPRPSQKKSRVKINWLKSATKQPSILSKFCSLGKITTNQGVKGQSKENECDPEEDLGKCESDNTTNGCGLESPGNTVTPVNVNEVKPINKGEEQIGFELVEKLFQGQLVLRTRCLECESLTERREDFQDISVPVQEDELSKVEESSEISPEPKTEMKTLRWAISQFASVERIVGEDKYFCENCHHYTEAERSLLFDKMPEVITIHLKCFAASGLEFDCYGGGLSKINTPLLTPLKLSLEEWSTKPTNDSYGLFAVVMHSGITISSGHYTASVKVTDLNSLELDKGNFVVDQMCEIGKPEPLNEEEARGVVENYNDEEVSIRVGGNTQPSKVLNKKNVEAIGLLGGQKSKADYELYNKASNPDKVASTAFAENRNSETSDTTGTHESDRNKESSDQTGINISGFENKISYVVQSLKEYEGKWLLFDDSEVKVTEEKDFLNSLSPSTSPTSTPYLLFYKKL
3',5'-cyclic-AMP phosphodiesterase 4B (Homo sapiens), sequence (Q07343 whole entry, looked up): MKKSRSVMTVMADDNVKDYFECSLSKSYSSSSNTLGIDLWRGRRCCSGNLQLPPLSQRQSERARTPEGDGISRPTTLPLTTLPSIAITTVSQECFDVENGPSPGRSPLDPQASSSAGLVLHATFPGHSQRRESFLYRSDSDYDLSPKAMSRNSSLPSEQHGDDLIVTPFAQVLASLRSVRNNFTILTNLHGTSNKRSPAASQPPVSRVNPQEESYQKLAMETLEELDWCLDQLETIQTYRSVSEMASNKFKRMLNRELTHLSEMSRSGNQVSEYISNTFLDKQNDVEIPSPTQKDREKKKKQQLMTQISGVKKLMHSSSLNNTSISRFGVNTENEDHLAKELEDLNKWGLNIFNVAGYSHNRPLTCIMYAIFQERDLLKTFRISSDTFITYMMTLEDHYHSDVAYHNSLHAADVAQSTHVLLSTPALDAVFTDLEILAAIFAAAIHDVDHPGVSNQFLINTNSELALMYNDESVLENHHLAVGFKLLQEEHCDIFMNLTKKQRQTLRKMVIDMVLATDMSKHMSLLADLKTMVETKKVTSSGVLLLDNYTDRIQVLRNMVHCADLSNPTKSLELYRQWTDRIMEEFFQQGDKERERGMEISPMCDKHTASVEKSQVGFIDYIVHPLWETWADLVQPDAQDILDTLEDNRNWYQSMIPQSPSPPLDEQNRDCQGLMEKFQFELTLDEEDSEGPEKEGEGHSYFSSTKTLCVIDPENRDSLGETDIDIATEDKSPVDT
Cytochrome P450 2D6 (Homo sapiens), sequence (P10635 whole entry, looked up): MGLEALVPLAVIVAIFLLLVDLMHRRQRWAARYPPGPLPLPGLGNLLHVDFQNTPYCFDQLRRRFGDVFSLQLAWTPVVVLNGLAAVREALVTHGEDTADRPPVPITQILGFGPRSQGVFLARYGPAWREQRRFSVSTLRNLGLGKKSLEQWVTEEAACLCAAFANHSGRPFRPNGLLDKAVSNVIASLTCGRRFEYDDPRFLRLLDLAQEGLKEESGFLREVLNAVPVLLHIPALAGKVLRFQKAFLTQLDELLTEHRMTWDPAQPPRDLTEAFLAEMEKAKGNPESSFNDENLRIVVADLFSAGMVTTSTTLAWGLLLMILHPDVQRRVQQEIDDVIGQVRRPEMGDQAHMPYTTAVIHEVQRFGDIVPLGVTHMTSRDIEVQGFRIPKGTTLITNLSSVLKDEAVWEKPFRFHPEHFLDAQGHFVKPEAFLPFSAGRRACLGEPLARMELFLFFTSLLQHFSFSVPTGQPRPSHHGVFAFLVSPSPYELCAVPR
Cytochrome P450 2C9 (Homo sapiens), sequence (P11712 whole entry, looked up): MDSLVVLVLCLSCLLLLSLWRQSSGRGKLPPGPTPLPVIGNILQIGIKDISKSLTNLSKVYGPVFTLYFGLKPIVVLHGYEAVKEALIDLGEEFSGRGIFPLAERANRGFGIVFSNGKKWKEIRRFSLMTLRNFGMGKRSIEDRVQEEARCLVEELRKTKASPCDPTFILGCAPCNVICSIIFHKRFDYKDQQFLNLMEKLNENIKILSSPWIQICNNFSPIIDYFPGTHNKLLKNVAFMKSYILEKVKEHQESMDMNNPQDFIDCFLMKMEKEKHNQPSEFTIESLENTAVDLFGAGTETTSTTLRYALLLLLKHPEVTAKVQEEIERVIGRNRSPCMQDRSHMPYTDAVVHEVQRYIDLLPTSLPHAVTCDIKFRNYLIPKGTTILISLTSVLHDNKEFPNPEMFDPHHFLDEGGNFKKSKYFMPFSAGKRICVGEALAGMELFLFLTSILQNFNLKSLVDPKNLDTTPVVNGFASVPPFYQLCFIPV

COc1ccc(-c2nc3cnc(N4CCNCC4)nc3n(CCC#N)c2=O)cc1
25%: max response [8, 21]
active: Potency [2] 15.8 µM | Potency [7] 3.16 µM
inactive: Potency [1] > 11.4 µM | Potency [3] > 9.22 µM | Potency [4] > 46 µM | Potency [5] | Potency [6] | activity change, negative = inhibition [8] 4.58% | outcome [9]
17%: max response [8, 20]

CN(C)c1ccc(-c2nc(N(C)C)c3ccccc3n2)cc1
-1.1%: max response [8, 21]
2.51%: max response [8, 20]
inactive: activity change, negative = inhibition [10] 3.53% | activity change, negative = inhibition [11] -21.8% | Potency [3] > 46 µM | Potency [4] > 46 µM | Potency [5] | activity change, negative = inhibition [12] 118% [at 2.29 µM] | Potency [13] | Potency [15] | outcome [16] | activity change, negative = inhibition [8] -3.41% | Potency [17] | outcome [9]
active: Potency [2] 0.251 µM | Potency [14] 7.94 µM

COc1ccccc1CNc1ncnc2ccc(-c3c(C)noc3C)cc12
active: Potency [2] 7.94 µM | Potency [7] 1.26 µM
-3.01%: max response [8, 20]
-7.6%: max response [8, 21]
inactive: Potency [1] > 11.4 µM | Potency [3] > 46 µM | Potency [4] > 46 µM | Potency [5] | Potency [13] | Potency [15] | outcome [16] | activity change, negative = inhibition [8] -5.34% | outcome [9]

c1nc(NCCN2CCOCC2)c2cc(-c3ccc4c(c3)OCO4)ccc2n1
12.8%: max response [8, 21]
2.73%: max response [8, 20]
inactive: activity change, negative = inhibition [10] -13.5% | activity change, negative = inhibition [11] 1.02% | activity, negative = inhibition [18] -4.03% | Potency [3] > 46 µM | Potency [4] > 46 µM | Potency [5] | Potency [6] | Potency [13] | Potency [15] | activity change, negative = inhibition [8] 10.6% | Potency [17] | outcome [9]
active: Potency [2] 2.51 µM | Potency [19] 5.01 µM | Potency [14] 7.94 µM

O=C(c1csnn1)N1CCC2(CCCN(C(c3ccccc3)c3ccccc3)C2)CC1
-8.95%: max response [8, 21]
-8.01%: max response [8, 20]
inactive: Potency [1] > 11.4 µM | activity change, negative = inhibition [11] 1.14% | activity, negative = inhibition [18] 18.5% | Potency [4] > 46 µM | Potency [5] | Potency [6] | activity change, negative = inhibition [8] -2.23% | outcome [9]

Cc1ccccc1-c1nc(NCc2cccnc2)c2ccccc2n1
active: Potency [2] 0.501 µM | Potency [19] 0.501 µM | Potency [17] 28.2 µM
inactive: activity change, negative = inhibition [10] -6.01% | activity change, negative = inhibition [11] -1.21% | activity, negative = inhibition [18] 3.29% | Potency [3] > 46 µM | Potency [4] > 46 µM | Potency [5] | Potency [13] | outcome [16] | activity change, negative = inhibition [8] 1.87% | outcome [9]
-7.11%: max response [8, 20]
-4.19%: max response [8, 21]

Reference: PubChem BioAssay (NCATS)
